Pf Dd2 inh: inhibitors of Plasmodium falciparum Dd2 growth. P. falciparum Dd2 growth, SYBR Green, 72 h. Potency, µM (highest dose often 28.9 µM), without a hit: at the top dose activity, negative = inhibition, hits mostly inhibitors. 4.3% of 120,000 active. AID 1347417; active = well fitted inhibition curve with a large enough effect;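 also: plate controls were DMSO vehicle for no effect and reference drug for full effect; nearly all actives have a fitted effect of over 65% in size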
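Infected erythrocytes (Dd2, 0.3% parasitemia, 2.5% hematocrit final) are added to compound in RPMI-1640/Albumax II medium, grown 72 h at 37C in low oxygen, then lysed with saponin/Triton-X containing SYBR Green and read by fluorescence.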
* marks the source's active call; other numbers are inactive results; i = inactive; [ ] = another dose, or the depositor's remark. The full list was thinned out, with hits kept by preference. Potency is read from the fitted curve at half-maximal effect.

SMILES	Pf Dd2 inh
COC[C@H]1C[C@@H](NCC(C)C)[C@H](O)[C@@H]1O	13.2%[44.1 µM]
COc1ccc(CN2CCn3c(nnc3-c3ccncc3)C2)cc1	-0.8%
COc1ncccc1-c1cnc2[nH]cc(CC(=O)Nc3ccccc3C)c2c1	10µM*
COc1ccc2[nH]cc(CCNC(=O)C3CC(=O)N(c4n[nH]c5cccc(F)c45)C3)c2c1 (stereo unspecified)	i
Cc1cccc(-n2ncc(C(=O)Nc3ccc4c(c3)OCO4)c2C2CCN(C(=O)OC(C)(C)C)CC2)c1	10µM*
O=C1NCCCCCCN(Cc2cccc(OC(F)(F)F)c2)[C@H]2CCC[C@@H]12	7.08µM*
CCN1c2cc(C(=O)NCc3ccccc3F)ccc2C(=O)N2CCCCCC21 (stereo unspecified)	-18.8%
O=S(=O)(c1ccc(C(F)(F)F)cc1)N1CC(c2nc(-c3ccncc3)no2)C1	-6.9%
Cc1cccc(NC(=O)N2CCCC(CN3CCOCC3)CC2)c1 (stereo unspecified)	i
O=C1N[C@@H]2CCN(C(=O)C3CCCCC3)[C@@H]2C(=O)N1c1ccc(Oc2ccccc2)cc1	-15.3%[44.1 µM]
CCc1noc(-c2cn(C3CCN(C(=O)c4ccc(C)cc4)CC3)nn2)n1	i
COc1ccc(-c2[nH]nc3ncc(-c4ccccc4O)nc23)c(C)c1	i
COc1cccc([S+](=O)([O-])N2CCc3nc(C4CC4)nc(-c4ccc(Cl)cc4)c3C2)c1	-19.7%
CC1=C[C@@H](CNC(=O)c2cnccn2)[C@H](C(C)C)C[C@H]1Cc1nc2ccccc2[nH]1	i
O=C(N[C@@H]1COCC[C@@H]1OCc1cscn1)c1ccc2c(c1)CCO2	-6.5%
Cc1ccccc1Cn1c(SCc2ccc(C(=O)N3CCCCC3)cc2)nc2ccncc21	7.94µM*
CC(C)NC(=O)C[C@@H]1C[C@H]2O[C@H](CNC(=O)N3CCOCC3)[C@@H](O)[C@H]2O1	9.5%[44.1 µM]
Cc1ccc(C(=O)NC2(C(F)(F)F)N=C(c3ccccc3)N(Cc3ccccc3)C2=O)cc1 (stereo unspecified)	i
CCOC(=O)c1ccc(NC(=O)Cn2c(C)cc3nc4n(c(=O)c32)CCCCC4)cc1	i
Cc1c(C)n(Cc2ccccc2)c2ccc(C(=O)N3CCN(c4ccc(F)cc4)CC3)cc12	15.9%
COc1ccccc1CC(=O)N1CCC2(CC1)N=C(c1ccc(Cl)cc1)NO2	-35.5%
O=C(c1n[nH]c2c1CCCC2)N1CCC2(CC1)NC(=O)N(c1ccccc1)N2	3.16µM*
COc1ccc(NC(=O)c2c(-c3cnn(C)c3NCc3ccccc3)noc2C)cc1	i
COc1ccc(CCNC(=O)c2nnn3c2COC(c2ccc(C)cc2)C3)cc1OC (stereo unspecified)	8.91µM*
O=C(c1ccccc1OCC1CCCN(Cc2cccnc2)C1)N1CCCCC1 (stereo unspecified)	-8.4%
SMILES	Pf Dd2 inh
Cc1ncccc1C(=O)N1CC(Oc2ccc(-c3nc(-c4ccccc4)no3)cc2)C1	-25.0%[5.79 µM]
COCCN1C(=O)c2ccccc2C(C(=O)Nc2cccc(C)n2)C12CCCCC2 (stereo unspecified)	i
CN(Cc1ccccc1)Cc1ccccc1OCC(O)CN1CCCCC1 (stereo unspecified)	0.794µM*
COc1cc(CCC(=O)N(C)C2CCc3nn(CC4CC4)c(=O)n3CC2)on1 (stereo unspecified)	i
CCOCCOC1CCN(S(=O)(=O)Cc2ccccc2F)CC1	16.9%
COc1ccc(C(=O)N2CCCc3nc(C)nc(-c4ccc(O)cc4)c3C2)cc1	-13.3%
O=C(c1ccc(Cl)cc1)N1CCC(N2CCCNC2=O)CC1	1.1%
CN(Cc1cccnc1)C(=O)CCC1CCCN(S(=O)(=O)c2ccccc2)C1 (stereo unspecified)	-22.7%
Cn1cc(S(=O)(=O)N2CCCCC2)cc1C(=O)Nc1ccc(OC(F)(F)F)cc1	11.2µM*
COc1ccc(C(CC(=O)NCc2ccccc2)c2c[nH]c3ccccc23)cc1OC (stereo unspecified)	-7.0%
O=C(c1cccs1)c1cn(CCOc2ccccc2Cl)c2ccccc12	3.16µM*
C=CCN1CCN(C(=O)C2CCN(C(=O)N3CC4CC(C3)[C@H]3CCCC(=O)N3C4)CC2)CC1 (stereo partly specified)	5.9%
CC1=C[C@@H](CNC(=O)CC(C)(C)CC(=O)O)[C@H](C(C)C)C[C@H]1Cc1nc2c(C)cccc2[nH]1	-23.7%
CC(=O)Nc1cccc(-c2cc3c(ccn3C)c(C(=O)NCCc3cnc[nH]3)n2)c1	5.01µM*
Cc1ccc(C)c(NC(=O)CN(CCc2ccccc2)S(=O)(=O)c2ccccc2)c1	7.0%
COc1ccc(Nc2ccc3c(n2)CN(Cc2ccc(F)cc2)C(=O)CO3)cn1	-13.8%[44.1 µM]
O=C(c1ccccn1)N1CCCC2(CNc3ccccc3[S+](=O)([O-])N2)C1 (stereo unspecified)	10.3%
Cc1ccc(NC(=O)Cn2c(N3CCC(C)CC3)nc(C)cc2=O)c(C)c1	i
O=C(CCC1CCCC1)Nc1ccc(-c2nnc3n2CCCC3)cc1	-20.6%
COc1ccc(/C=C/CN2CCC(CCC(=O)Nc3ccccc3Cl)CC2)cc1	-8.6%
O=C(NC1CC1)c1ccc2nnc(-c3ccc(Cl)cc3)n2c1	7.1%
COc1ccc(CNC(=O)C2Cn3cccc3C(=O)N2C)cc1OC (stereo unspecified)	i
COc1cccc(CNC(=O)[C@@H]2C[C@@H](O)CN2C2CCN(C(=O)c3ccco3)CC2)c1	i
O=C(c1ccc(C(F)(F)F)cc1)N1CCCC2(C1)C(=NC1CCCCC1)NC(=O)N2c1cc(F)cc(F)c1 (stereo unspecified)	40.8%
Cc1ccc(C(=O)Nc2cc(-c3cn4cccnc4n3)ccc2C)cc1C	-6.0%
SMILES	Pf Dd2 inh
CCOC(=O)CC1c2cc(OCC)c(OCC)cc2CCN1C(=O)Nc1cccc(Cl)c1 (stereo unspecified)	-22.8%
Cn1cccc1CN1CCCN(S(C)(=O)=O)C(c2ccccc2)CC(=O)NCC1 (stereo unspecified)	-9.3%
N[C@H]1CCC[C@@H](C(=O)NCc2nc(-c3cccc(F)c3)c(-c3ccccn3)[nH]2)C1	-16.3%
Cc1ccc(C2Cn3nnc(-c4noc(C5CCCCC5)n4)c3CO2)cc1 (stereo unspecified)	-20.5%
COc1ccc(CC(=O)N2[C@@H]3CC[C@H]2CC(NC(=O)c2ccncc2)C3)cc1 (stereo partly specified)	-26.8%
COc1ccc(C(=O)N2CCCCCCNC(=O)CC2)cc1	-23.3%
Cn1c(Cn2ccnc2)nnc1C1CCCN(C(=O)Nc2ccccc2F)C1 (stereo unspecified)	-9.0%
N#Cc1cccc(CN2CC[C@@H]3OCC(=O)N(Cc4c[nH]c5ccccc45)[C@H]3CC2)c1	i
c1cc(-c2ccnc(NCC3(N4CCOCC4)CCCCC3)n2)ccn1	-18.4%
COCCN1CCNc2nc(COc3cccc(C(F)(F)F)c3)n(Cc3ccccc3)c2C1=O	i
CCO[C@H]1CN(C(=O)Cc2nc(C)sc2C)C[C@@H]1O	-0.2%
Cc1ccc(C(=O)N2CC[C@@H]3CN(S(C)(=O)=O)[C@@H]3C2)c(=O)[nH]1	19.5%
COc1ccc(C(=O)N2CCC(c3n[nH]c(=O)n3Cc3ccc(F)cc3)CC2)cc1	i
COc1cccc(CC(=O)N2CCC3(CC2)OC(=O)N(Cc2csc(C)n2)C3(C)c2ccccc2)c1 (stereo unspecified)	3.98µM*
COc1ccc(CC(=O)NC2CCCc3c2[nH]c2ccc(F)cc32)cc1OC (stereo unspecified)	-16.4%
COc1cccc(-c2ccccc2NC(=O)C2CCN(CC=C(C)C)CC2)c1	5.62µM*
CCc1ccc(NC(=O)c2ccc(F)c(S(=O)(=O)N3CCc4ccccc4C3)c2)cc1	15.8%
